Screening results from PubChem BioAssay.
An excerpt weighted towards active compounds, which were near 0.54% of everything screened.
LDHA inh = blocks human lactate dehydrogenase A. activity change, % (values are at about 110 or 230 µM). purified LDHA, NADH/diaphorase-resazurin fluorescence; active compounds read low. P00338. actives 0.15% (n = 480,000); in the data active means activity change below about -30%; inconclusive means mostly about -25% to -30%
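Remaining NADH was detected by diaphorase (0.133 mg/mL) converting 37 µM resazurin to fluorescent resorufin, read at 0 and 20 minutes. The preceding 5-minute room-temperature reaction used 2 nM LDHA, 0.2 mM sodium pyruvate and 0.06 mM NADH at pH 7.4.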
CXXC DNA block = blocks binding of human MLL CXXC domain to DNA. actives 0.037% (n = 290,000). Potency, µM (highest dose often 115 µM), usual class: inhibitors. MLL-CXXC / FITC-HOXA9 DNA fluorescence polarization. Q03164; active means well fitted inhibition curve with a large enough effect in the polarisation, with a control signal flat, not every such curve was filed as active; inconclusive means small, poorly fitted or top-dose-only effect, or effect the other way, or a change in a side signal; inactive means no such curve, though single readings can be large or run the other way; the % refers to the polarisation
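Purified MLL-CXXC (added from a 7 uM solution) was preincubated 5 min at ambient with pinned compounds in 50 mM Tris-HCl pH 7.5, 50 mM NaCl, 1 mM DTT, 0.05% BSA. Fluorescein-labeled HOX-A9 DNA (50 nM solution) followed, 30 min, then polarization read.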
Menin-MLL FL inh = displaces fluorescein MLL peptide from human menin; Fluorescence polarization, fluorescein-MLL peptide displacement from menin; FP activity change, % at 61.4 µM; 290,000 tested, under 10 active; AID 1766; active means well fitted curve in the direction sought with a large enough effect in the polarisation, not every such curve was filed as active; inconclusive means small, poorly fitted or top-dose-only effect, or effect the other way, or a change in a side signal; inactive means no such curve, though single readings can be large or run the other way; the % refers to the polarisation
mIDH1 inhibitor = human IDH1 R132H inhibition; O75874; IDH1-R132H enzyme, NADPH consumption, diaphorase/resazurin fluorescence; Potency, µM (highest dose often 76.6 µM), most hits filed as inhibitors; actives 0.093% (n = 390,000); AID 602179; further: nearly all actives have a fitted effect of over 65% in size
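IDH1-R132H (0.5 ug/mL) preincubated 30 min with compound, then NADPH (0.016 mM) and alpha-KG (2 mM) added; 80 min at RT, pH 7.5. Remaining NADPH coupled via diaphorase/resazurin to fluorescence (540/590 nm); concentration-response curves normalized to no-enzyme control.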
pAkt inh = inhibitors of Akt phosphorylation. actives 0.32% (n = 360,000). activity change, % for hits at 50 µM. Neuro2A IGF-stimulated pAkt S473 HTRF, 20 min; active compounds read low; in the data active means activity change below about -80%; inconclusive means mostly about -51% to -80%
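Neuro2A cells (4,500/well, DMEM with 0.5% FBS) were treated with compound at a single 50 µM final concentration, stimulated with 6 nM IGF for 20 min at 37 °C, and lysed. Phospho-Akt Ser473 was read by HTRF as 665/615 ratio ×10^4.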
Menin-MLL TR inh = menin-MLL binding inhibition, Texas Red mutant peptide; Potency, µM (titrated, usually from 61.6 µM), most hits filed as inhibitors; Menin + Texas Red MLL mutant peptide, fluorescence polarization; actives 0.23% (n = 270,000); AID 1768; active means well fitted inhibition curve with a large enough effect in the polarisation, with a control signal flat, not every such curve was filed as active; inconclusive means small, poorly fitted or top-dose-only effect, or effect the other way, or a change in a side signal; inactive means no such curve, though single readings can be large or run the other way; the % refers to the polarisation
Target sequence (O00255 whole entry, looked up): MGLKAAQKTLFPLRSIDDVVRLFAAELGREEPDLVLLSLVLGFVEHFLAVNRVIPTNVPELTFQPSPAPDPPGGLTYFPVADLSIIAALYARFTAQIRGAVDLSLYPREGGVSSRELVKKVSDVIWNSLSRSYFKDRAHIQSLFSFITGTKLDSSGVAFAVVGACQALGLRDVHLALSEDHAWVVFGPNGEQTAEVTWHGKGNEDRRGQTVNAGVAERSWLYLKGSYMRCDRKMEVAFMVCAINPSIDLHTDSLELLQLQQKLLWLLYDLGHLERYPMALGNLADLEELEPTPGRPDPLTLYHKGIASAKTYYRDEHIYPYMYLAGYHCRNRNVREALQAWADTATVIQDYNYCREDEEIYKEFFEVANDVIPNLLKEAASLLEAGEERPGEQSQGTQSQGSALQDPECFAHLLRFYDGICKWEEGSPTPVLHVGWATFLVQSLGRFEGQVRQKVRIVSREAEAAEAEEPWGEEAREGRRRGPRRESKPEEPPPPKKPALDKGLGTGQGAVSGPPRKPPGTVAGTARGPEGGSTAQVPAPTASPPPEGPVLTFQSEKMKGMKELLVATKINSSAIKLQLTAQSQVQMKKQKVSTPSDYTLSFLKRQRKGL
IDH1 autofl = counter-screen for mutant IDH1 inhibitors: fluorescence interference | inhibition of signal, % at 51.2 µM | shares compounds with mIDH1 inhibitor | 750 tested, under 10 active | Resorufin detection reagent fluorescence interference, cell-free
IDH1 WT = inhibits human wild-type IDH1, mutant selectivity check | shares compounds with mIDH1 inhibitor | WT IDH1 enzyme, NADPH diaphorase/resazurin fluorescence | Potency, µM (series often up to 115 µM), actives largely listed as inhibitors | actives 9% (n = 750) | AID 623995; further: nearly all actives have a fitted effect of over 55% in size
mIDH1 confirm = mutant IDH1 (human) inhibition, confirmed. shares compounds with mIDH1 inhibitor. IDH1 R132H enzyme, NADPH diaphorase/resazurin fluorescence. Potency, µM (doses to about 76.6 µM), most hits filed as inhibitors. actives 83% (n = 750); further: nearly all actives have a fitted effect of over 50% in size
A number is an active result; i = inactive; ? = inconclusive; nt = not tested or not shown. Unless noted, the call rests on the fitted dose curve; in most records, active means well fitted curve in the direction sought with a large enough effect; inconclusive means small, poorly fitted or top-dose-only effect, or another doubt; inactive means no such curve, though single readings can be large; an effect the other way counts as inactive or inconclusive.

SMILES | LDHA inh | CXXC DNA block | Menin-MLL FL inh | mIDH1 inhibitor | pAkt inh | Menin-MLL TR inh | IDH1 autofl | IDH1 WT | mIDH1 confirm
O=C(Nc1cc([N+](=O)[O-])ccc1O)c1cccc([N+](=O)[O-])c1 | i | i | i | i | i | i | nt | nt | nt
CCCN(Cc1cc2cc(C)ccc2[nH]c1=O)C(=O)c1ccc(C(C)(C)C)cc1 | i | nt | nt | nt | nt | nt | nt | nt | nt
O=C(Nc1cccc(-c2csc(Nc3ccccc3)n2)c1)c1ccccc1 | i | i | i | i | i | nt | nt | nt | nt
COc1ccc(C)cc1N(C(=O)c1snc(C(N)=O)c1N)C(C(=O)NC1CCCC1)c1ccc(F)cc1 (configuration not stated) | i | i | nt | ? | i | nt | i | i | 16µM
O=C(/C=C/NCCN(/C=C/C(=O)C(F)(F)F)CCN/C=C/C(=O)C(F)(F)F)C(F)(F)F | i | nt | nt | nt | nt | nt | nt | nt | nt
COc1ccc(-c2oc3cc(OC(C)=O)cc(OC(C)=O)c3c(=O)c2OC)cc1 | i | nt | nt | ? | i | nt | i | i | 28µM
CCN(CC)S(=O)(=O)c1ccc(OC)c(NS(=O)(=O)c2ccc3ccccc3c2)c1 | i | nt | nt | nt | nt | nt | nt | nt | nt
CC[C@@H](CCC=C(C)C)C(=O)N(Cc1ccccc1)c1ccccc1 | i | nt | nt | ? | i | nt | i | ? | 16µM
CCOCCSc1nc2c(c(=O)[nH]c(=O)n2C)n1Cc1ccccc1 | i | nt | nt | nt | nt | nt | nt | nt | nt
Cc1ccc(S(=O)(=O)Oc2ccc3c(c2)O/C(=C\c2cccnc2)C3=O)cc1 | i | i | i | ? | i | i | i | i | 25µM
O=C(Nc1ccc(S(=O)(=O)N2CCOCC2)cc1)c1ccc2c(c1)S(=O)(=O)c1ccccc1C2=O | i | i | i | ? | i | ? | i | i | 3.98µM
COc1cc([C@@H]2[C@H]3CNCC=C3C(C#N)=C(N)C2(C#N)C#N)ccc1OC(C)C | i | i | ? | ? | i | i | nt | nt | nt
Cc1ccc(C2c3c(-c4cc(C)ccc4O)n[nH]c3C(=O)N2Cc2ccco2)cc1 (configuration not stated) | i | nt | nt | 35µM | nt | nt | i | i | 45µM
Cc1ccc(C(C(=O)NC2CCCCC2)N(Cc2ccco2)C(=O)Cn2cnc3ccccc32)cc1 (configuration not stated) | i | i | i | 29.3µM | i | i | i | i | 12.6µM
Cc1cc(C)c(O)c(-c2n[nH]c3c2C(c2cccc(O)c2)N(Cc2ccco2)C3=O)c1 (configuration not stated) | i | i | i | 16µM | i | nt | i | 50µM | 22µM
CCC(C)C(NC(=O)OCc1ccccc1)C(=O)O (configuration not stated) | i | nt | nt | nt | nt | nt | nt | nt | nt
CCC(C)C(NC(N)=O)C(=O)NCCc1ccc(Cl)cc1 (configuration not stated) | i | nt | nt | nt | nt | nt | nt | nt | nt
O=C1c2[nH]nc(-c3ccccc3O)c2C(c2ccc(F)cc2)N1Cc1ccco1 (configuration not stated) | i | i | i | ? | i | i | i | i | 40µM
CC(=O)CC(C)=Nc1ccc(Br)cc1 | i | nt | nt | nt | nt | nt | nt | nt | nt
O=c1cc(CN2CCc3ccccc32)nc2sccn12 | i | i | i | 31.6µM | i | i | i | ? | 50.1µM
CCOc1ccc(-c2nc(SCC(=O)Nc3ccc(C)c(C)c3)n3[nH]c(=O)cc3n2)cc1 | i | nt | nt | i | nt | nt | nt | nt | nt
Fc1ccc(Nc2nc(NCc3ccco3)c3ccccc3n2)cc1 | i | i | i | ? | i | nt | i | i | 28µM
